Only some compounds are listed: those with a hit (about 2.3% of all), similar ones and a draw of the others.
PLC-gamma1 inh: PLC-gamma1 enzyme inhibitors, primary screen, biochemical, fluorescence, purified enzyme; 1-phosphatidylinositol 4,5-bisphosphate phosphodiesterase gamma-1 (Homo sapiens), P19174; fluorogenic substrate; inhibition, % at 12.2 µM; actives 0.84% (n = 370,000)
Target sequence (P19174 whole entry, looked up): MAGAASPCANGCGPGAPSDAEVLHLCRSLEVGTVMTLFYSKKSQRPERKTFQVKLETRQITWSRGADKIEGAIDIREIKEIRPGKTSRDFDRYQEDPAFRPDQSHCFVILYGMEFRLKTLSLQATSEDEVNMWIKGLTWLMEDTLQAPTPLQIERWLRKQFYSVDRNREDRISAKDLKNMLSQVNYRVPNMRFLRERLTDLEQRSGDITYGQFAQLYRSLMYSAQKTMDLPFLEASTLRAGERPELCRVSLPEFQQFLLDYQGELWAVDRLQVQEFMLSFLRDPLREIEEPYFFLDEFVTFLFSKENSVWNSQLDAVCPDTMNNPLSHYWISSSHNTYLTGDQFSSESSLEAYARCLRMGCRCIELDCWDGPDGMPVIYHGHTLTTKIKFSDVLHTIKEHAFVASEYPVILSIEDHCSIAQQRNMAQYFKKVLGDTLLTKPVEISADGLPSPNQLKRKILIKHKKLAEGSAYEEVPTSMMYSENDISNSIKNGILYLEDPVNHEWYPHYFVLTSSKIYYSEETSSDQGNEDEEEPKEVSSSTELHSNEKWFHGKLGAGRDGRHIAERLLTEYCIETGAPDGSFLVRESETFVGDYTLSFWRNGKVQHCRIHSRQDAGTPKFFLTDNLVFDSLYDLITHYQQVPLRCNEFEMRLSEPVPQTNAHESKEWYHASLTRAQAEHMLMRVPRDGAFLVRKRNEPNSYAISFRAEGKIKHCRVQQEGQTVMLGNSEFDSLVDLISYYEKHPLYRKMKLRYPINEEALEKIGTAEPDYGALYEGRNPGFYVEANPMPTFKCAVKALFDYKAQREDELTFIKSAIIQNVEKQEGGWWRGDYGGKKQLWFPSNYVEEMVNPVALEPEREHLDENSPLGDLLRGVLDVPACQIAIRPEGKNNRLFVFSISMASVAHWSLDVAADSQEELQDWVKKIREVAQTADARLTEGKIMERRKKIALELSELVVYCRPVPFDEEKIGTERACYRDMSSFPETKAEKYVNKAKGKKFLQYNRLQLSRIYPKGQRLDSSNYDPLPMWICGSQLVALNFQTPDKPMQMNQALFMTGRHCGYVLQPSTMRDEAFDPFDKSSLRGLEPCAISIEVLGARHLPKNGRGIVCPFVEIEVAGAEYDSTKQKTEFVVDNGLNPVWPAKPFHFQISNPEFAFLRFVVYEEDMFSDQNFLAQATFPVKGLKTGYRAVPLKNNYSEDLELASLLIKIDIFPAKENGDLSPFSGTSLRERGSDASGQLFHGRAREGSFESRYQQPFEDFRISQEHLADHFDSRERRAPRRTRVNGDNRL
UHRF1 MBD2 ctr: UHRF1 methylated DNA binding inhibitors, primary screen, counter-screen for MBD2 inhibitor project, biochemical, TR-FRET, human UHRF1, single concentration. E3 ubiquitin-protein ligase UHRF1 (Homo sapiens), Q96T88. UHRF1 binding to methylated oligo. inhibition, % at 4.4 µM. actives 0.75% (n = 370,000); in the data active = inhibition above about 21%;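 note: UHRF1 SRA domain binding a hemimethylated CpG hairpin DNA probe; 0% = median of test compound wells and 100% = reference inhibitor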
MBD2 inh: inhibitors of MBD2 binding to methylated DNA, primary screen, biochemical, TR-FRET, DNA-binding domain, human. MBD2 binding to methylated oligonucleotide. inhibition, % at 4.4 µM. Methyl-CpG-binding domain protein 2 (Homo sapiens), Q9UBB5. actives 0.31% (n = 370,000); in the data active = inhibition above about 13%
PLC-beta3 inh: human PLC-beta3 inhibitors, primary screen, biochemical, fluorescence; AID 720704, 2013; Purified PLC-beta3, fluorogenic substrate; inhibition, % at 12.2 µM; actives 0.18% (n = 370,000); 1-phosphatidylinositol 4,5-bisphosphate phosphodiesterase beta-3 (Homo sapiens), Q01970; in the data active = inhibition above about 11%;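 note: 0% = median of compound wells on plate and 100% = full blocker control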
LEDGF integ inh: blockers of LEDGF/p75-dependent integrase strand transfer – biochemical, TR-FRET, high throughput, primary screen; inhibition, % at 3.7 µM; actives 0.64% (n = 370,000); HIV-1 integrase (with human LEDGF/p75); TR-FRET IN-LEDGF/p75 DNA integration, Eu/Cy5;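 active = inhibition above the screen-wide mean plus 3 SD, cut at about 13% in these data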;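 note: signal is the Cy5 over europium emission ratio at 671 and 618 nm; 0% = plate median of compound wells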
UHRF1 DNA bind: UHRF1 methylated DNA binding inhibitors, counter-screen for MBD2 inhibitor project, biochemical, TR-FRET, human UHRF1 | inhibition, % at 4.4 µM | actives 25% (n = 1,000) | shares compounds with MBD2 inh | UHRF1 binding to methylated oligonucleotide; in the data active = inhibition above about 21%;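 note: UHRF1 SRA domain binding a labeled hemimethylated CpG hairpin DNA; 0% = vehicle only and 100% = reference inhibitor with vehicle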
MBD2 confirm: inhibitors of MBD2 binding to methylated DNA, confirmation, biochemical, TR-FRET, DNA-binding domain, human; shares compounds with MBD2 inh; TR-FRET MBD2-DBD binding to methylated oligonucleotide; inhibition, % at 4.4 µM; actives 26% (n = 1,000); AID 720531, 2013; in the data active = inhibition above about 14%
PLCg1 ctr: PLC-gamma1 enzyme inhibitors, counter-screen for PLC-beta3 inhibitor project, biochemical, fluorescence; inhibition, % at 12.3 µM; purified PLC-gamma1, fluorogenic substrate; shares compounds with PLC-gamma1 inh; actives 3.1% (n = 3,300)
PLCbeta3 conf: PLC-beta3 inhibitor confirmation, biochemical, fluorescence, purified enzyme. actives 1% (n = 3,300). inhibition, % at 12.3 µM. AID 743261, 2014. shares compounds with PLC-gamma1 inh. fluorogenic substrate fluorescence; in the data active = inhibition above about 11%
IN multimer act: HIV-1 IN multimer formation enhancers, counter-screen for LEDGF/p75 integration inhibitor project, biochemical, TR-FRET | shares compounds with LEDGF integ inh | TR-FRET HIV-1 integrase multimerization | activation, % at 7.7 µM | actives 17% (n = 2,000) | AID 1053131, 2014; in the data active = activation above about 8.9%
TRFRET interf: TR-FRET optical interference artefacts, confirmation, artefact control for LEDGF/p75-dependent integration inhibitor project, biochemical, HIV-1 IN multimerization | shares compounds with LEDGF integ inh | TR-FRET optical interference counterscreen | inhibition, % at 7.7 µM | 2,000 tested, under 10 active | AID 1053135, 2014;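 active = inhibition above the mean over all tested compounds plus 3 SD, which no compound reached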;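 note: 0% = integrase with antibodies and DMSO and 100% = antibodies without integrase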
LEDGF integ conf: inhibitors of HIV-1 IN-LEDGF/p75 DNA integration, confirmation, biochemical, TR-FRET; shares compounds with LEDGF integ inh; TR-FRET LEDGF/p75-dependent HIV-1 integration; inhibition, % at 3.7 µM; actives 36% (n = 2,000); AID 1053136, 2014; in the data active = inhibition above about 14%
Active calls of the source: *; i = inactive; · = not tested or not shown. Cut-off read from the data, not from the text of the source, unless noted: active = inhibition above about 9.5%; inactive = the rest.

SMILES	PLC-gamma1 inh	UHRF1 MBD2 ctr	MBD2 inh	PLC-beta3 inh	LEDGF integ inh	UHRF1 DNA bind	MBD2 confirm	IN multimer act	TRFRET interf	LEDGF integ conf	others
COc1ccc(OC)c(N2C(=O)[C@@H]3C(c4ccccc4Cl)=NO[C@@H]3C2=O)c1	1	67*	26*	-5	23*	38*	18*	4	-20	26*
CC(C)C1Nc2ccc(C(=O)O)cc2C2C=CCC21 (configuration not stated)	-30	30*	14*	-59	17*	14	1	5	-27	24*
CCN(C(=O)COC(=O)CNC(=O)c1sc2ccccc2c1Cl)C1CCCCC1	1	3	0	-2	1	·	·	·	·	·
COc1ccccc1-c1ccc(/C=C2\C=CC(=O)O2)o1	-128	27*	15*	-197	44*	8	1	2	-6	11
COc1ccc(Cl)cc1Nc1nc(NCCO)nc(N2CCCC2)n1	1	72*	17*	3	24*	1	10	2	-7	-1
COc1ccc(C)cc1NC(=O)CSc1nnc(-c2n[nH]c3c2CCC3)n1N	0	9	2	-1	-2	·	·	·	·	·
FC(F)(F)C1=Nc2cccc3cccc(c23)N1	13*	54*	34*	4	79*	9	2	57*	-205	57*	PLCg1 ctr=12*;PLCbeta3 conf=10
CC1(C)CC(=O)C=C(Nc2ccccc2NC(=O)c2cccc(F)c2F)C1	-2	-2	1	0	-1	·	·	·	·	·
O=C(NCCc1nc2ccccc2n1C/C=C/c1ccccc1)C1CCCCC1	9	-1	-4	7	3	·	·	·	·	·
O=C(N/N=C/c1sc(=O)[nH]c1-[n+]1ccccc1)c1ccccc1[O-]	2	-5	-7	-1	4	·	·	·	·	·
CCOc1ccc(N2CC(C(=O)Nc3nnc(Cc4ccc(OC)cc4)s3)CC2=O)cc1 (configuration not stated)	16*	65*	33*	-2	15*	7	4	2	-9	3	PLCg1 ctr=-6;PLCbeta3 conf=-4
COc1cccc(-c2nnc3n2N=C(c2ccc(Cl)cc2)CS3)c1	0	-1	4	3	-5	·	·	·	·	·
COc1ccc(-c2cc(=O)n(CCC#N)[nH]2)cc1	-32	16	18*	-45	42*	1	0	0	1	1
COc1cccc(CNC2CCC23CCC(C)CC3)c1 (configuration not stated)	2	2	2	0	-2	·	·	·	·	·
C=C(C)C(=O)Nc1cccc(C2=NOC3(C2)C[C@@H](C(N)=O)N(C(=O)/C=C/C=C/C)C3)c1 (some centres not stated)	6	79*	47*	0	18*	88*	60*	41*	-205	19*
C#CCN(C)S(=O)(=O)c1ccc(N2CCCC2)cc1Br	-1	-1	0	0	-4	·	·	·	·	·
c1coc(-c2nnc3sc(Cc4cccs4)nn23)c1	20*	71*	19*	-10	38*	8	9	6	-28	18*	PLCg1 ctr=-6;PLCbeta3 conf=-5
COc1cccc(C(c2c(C)[nH]n(-c3ccccc3)c2=O)c2c(C)[nH]n(-c3ccccc3)c2=O)c1O	25*	21*	21*	-1	23*	-4	0	5	-27	7	PLCg1 ctr=-7;PLCbeta3 conf=-7
Cc1ccc(Cn2cc(CN(C3CC3)S(=O)(=O)c3ccccc3Br)nn2)cc1	0	5	3	-1	2	·	·	·	·	·
CCN(CC)CCCNc1nc2ccccc2c2[nH]c3ccc(OC)cc3c12	-252	85*	91*	-330	19*	96*	109*	2	-9	34*
O=S1(=O)c2ccc(Br)cc2OC[C@@H](c2ccccc2)N1Cc1cn(CCC2OCCO2)nn1	1	0	-1	-1	-2	·	·	·	·	·
CCc1ccccc1NC(=O)CCS(=O)(=O)c1ccc(OC)cc1	0	75*	40*	-5	16*	13	4	3	-11	-1
CN(C)C(=O)[C@H]1C[C@H]1[C@@H](O)[C@H](CO)NC(=O)[C@H](COCc1ccccc1)NC(=O)OC(C)(C)C	2	4	3	5	-1	·	·	·	·	·
COC(=O)[C@H]1C[C@@]2(c3ccccc3)c3ccccc3N[C@H]2N1	-3	4	-3	-1	5	·	·	·	·	·
O=C(COC(=O)c1ccccc1)Nc1ncc([N+](=O)[O-])s1	4	44*	15*	-6	15*	48*	18*	4	-22	34*
O=c1c2cc(O)c(O)cc2oc2cc(O)c(C3OC(CO)C(O)C(O)C3O)c(O)c12 (configuration not stated)	-231	60*	43*	-280	82*	45*	40*	70*	-351	86*
